From PubChem BioAssay (NCATS)
Results filed as inconclusive are left out. Activity calls are given as the source filed them. Unless noted, calls follow the shape of the dose curve; as a rule, active = well fitted curve in the direction sought with a large enough effect; inconclusive = small, poorly fitted or top-dose-only effect, or another doubt; inactive = no such curve, though single readings can be large; an effect the other way counts as inactive or inconclusive.

Assays:
[1] = qHTS for Inhibitors of Plasmodium falciparum (DD2) proliferation (AID 504314); also: potency is read from the fitted curve at half-maximal effect;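 as to activity, negative = inhibition: parasite DNA measured by SYBR Green fluorescence after red cell lysis; plate controls were DMSO vehicle for no effect and artemisinin wells for full effect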
Outline: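 Parasite proliferation measured as SYBR Green signal from Plasmodium DNA, mature erythrocytes lacking DNA. 72 h incubation, 37C; activity scaled between vehicle and 0.29 uM artemisinin, with correction from vehicle-only plates.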

[2] = qHTS for Inhibitors of Plasmodium falciparum (GB4) proliferation (AID 504315); also: nearly all actives have a fitted effect of over 50% in size; also: potency is read from the fitted curve at half-maximal effect;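 as to activity change, negative = inhibition: 0% = DMSO vehicle and -100% = 0.29 µM artemisinin control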
Outline: (§1)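 Parasite growth measured as SYBR Green DNA fluorescence (ex 485, em 535 nm) after overnight lysis following 72 h culture at 37 °C, 0.3% parasitemia, 2.5% hematocrit. Values normalized against DMSO and 0.29 uM artemisinin controls, with plate-stack correction.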

[3] = qHTS for Inhibitors of Plasmodium falciparum (HB3) proliferation (AID 504318);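 also: 0% = DMSO vehicle and -100% = artemisinin control; nearly all actives have a fitted effect of over 60% in size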
Outline: as §1

[4] = qHTS for Inhibitors of Plasmodium falciparum (CP250) proliferation (AID 504320); also: potency is read from the fitted curve at half-maximal effect;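 as to activity change, negative = inhibition: plate controls were DMSO vehicle for no effect and 0.29 µM artemisinin control for full effect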
Outline: as §1

[5] = molecular target: Atrial natriuretic peptide receptor 1 (Homo sapiens) (UniProt P16066); experiment: Natriuretic polypeptide receptor (hNpr1) antagonism - Pilot CMLD screen (AID 1347052; calls by dose curve;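 also: HEK293 cells with hNpr1 stimulated by hNppA peptide at 0.1 nM; cGMP level read as GloSensor luciferase luminescence after agonist stimulation; series mostly up to about 9.2 µM; % is scaled to controls: 0 for no effect and ±100 for the full control effect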)
[6] = molecular target: Cytochrome P450 3A4 (Homo sapiens) (UniProt P08684); experiment: qHTS Assay for Activators of Cytochrome P450 3A4 (AID 885); also: nearly all actives have a fitted effect of over 65% in size
Outline: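 Human CYP3A4 dealkylates Luciferin-PPXE to luciferin, which luciferase detection converts to light. Substrate was at its KM (25uM), buffer 200mM KPO4, reaction 60 min at RT.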

[7] = molecular target: Cytochrome P450 2D6 (Homo sapiens) (UniProt P10635); experiment: qHTS Assay for Inhibitors and Substrates of Cytochrome P450 2D6 (AID 891); also: nearly all actives have a fitted effect of over 60% in size; also: potency is read from the fitted curve at half-maximal effect;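 as to activity change, negative = inhibition: luciferin methyl ether substrate demethylated by CYP2D6 with NADPH regeneration; % is scaled to controls: 0 for no effect and ±100 for the full control effect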
Outline: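 Luminescent read-out of luciferin formed by 5 nM human CYP2D6 demethylating 30 uM Luciferin-ME EGE (Km level) over 60 min at room temperature after NADPH regeneration addition. Data normalized to full inhibition by 1.43 uM quinidine.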

[8] = molecular target: Cytochrome P450 2C19 (Homo sapiens) (UniProt P33261); experiment: qHTS Assay for Inhibitors and Substrates of Cytochrome P450 2C19 (AID 899); also: nearly all actives have a fitted effect of over 60% in size; also: potency is read from the fitted curve at half-maximal effect; as to activity, negative = inhibition: % is scaled to controls: 0 for no effect and ±100 for the full control effect
Outline: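 Reactions contain 5nM enzyme, 10uM Luciferin-H EGE (KM) and 50mM KPO4; compound preincubates 10 min at 37C, NADPH regeneration starts turnover for 60 min. Luminescence after detection reagent gives activity.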

[9] = molecular target: Cytochrome P450 3A4 (Homo sapiens) (UniProt P08684); experiment: qHTS Assay for Inhibitors and Substrates of Cytochrome P450 3A4 (AID 884); also: series mostly up to about 57 µM; % is scaled to controls: 0 for no effect and ±100 for the full control effect; nearly all actives have a fitted effect of over 50% in size
Outline: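 Luminescent readout of luciferin produced by CYP3A4 (20 nM) dealkylation of Luciferin-PPXE, 25 uM (its KM). NADPH-driven reaction ran 60 min at RT after 10 min compound preincubation; data scaled to 57 uM ketoconazole as 100% inhibition.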

Atrial natriuretic peptide receptor 1 (Homo sapiens), sequence (P16066 whole entry, looked up): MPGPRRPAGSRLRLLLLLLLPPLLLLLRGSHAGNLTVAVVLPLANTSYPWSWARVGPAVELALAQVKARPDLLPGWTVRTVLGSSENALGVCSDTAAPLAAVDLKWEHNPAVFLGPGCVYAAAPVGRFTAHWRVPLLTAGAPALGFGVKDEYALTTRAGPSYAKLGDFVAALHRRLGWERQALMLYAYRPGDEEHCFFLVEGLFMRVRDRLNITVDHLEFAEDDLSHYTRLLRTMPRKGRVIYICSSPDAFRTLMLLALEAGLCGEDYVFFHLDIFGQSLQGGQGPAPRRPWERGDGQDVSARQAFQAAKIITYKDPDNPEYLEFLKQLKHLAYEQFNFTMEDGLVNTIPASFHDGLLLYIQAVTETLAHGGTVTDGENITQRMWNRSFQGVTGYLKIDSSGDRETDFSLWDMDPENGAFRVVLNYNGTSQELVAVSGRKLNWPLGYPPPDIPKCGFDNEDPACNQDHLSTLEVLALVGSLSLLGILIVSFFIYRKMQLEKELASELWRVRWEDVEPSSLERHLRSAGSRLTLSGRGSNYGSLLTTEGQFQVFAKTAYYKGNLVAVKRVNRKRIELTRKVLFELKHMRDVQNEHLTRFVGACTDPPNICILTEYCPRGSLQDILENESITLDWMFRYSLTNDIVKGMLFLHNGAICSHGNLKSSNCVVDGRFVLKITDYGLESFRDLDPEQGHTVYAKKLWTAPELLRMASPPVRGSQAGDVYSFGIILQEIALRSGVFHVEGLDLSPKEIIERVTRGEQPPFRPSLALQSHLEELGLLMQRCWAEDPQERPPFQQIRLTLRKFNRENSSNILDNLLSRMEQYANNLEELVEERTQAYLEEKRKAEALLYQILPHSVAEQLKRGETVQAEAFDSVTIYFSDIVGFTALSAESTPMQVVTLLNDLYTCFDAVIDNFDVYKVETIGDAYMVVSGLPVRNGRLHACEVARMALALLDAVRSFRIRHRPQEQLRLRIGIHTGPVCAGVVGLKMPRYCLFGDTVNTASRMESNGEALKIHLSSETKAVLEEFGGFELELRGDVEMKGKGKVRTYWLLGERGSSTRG
Cytochrome P450 2D6 (Homo sapiens), sequence (P10635 whole entry, looked up): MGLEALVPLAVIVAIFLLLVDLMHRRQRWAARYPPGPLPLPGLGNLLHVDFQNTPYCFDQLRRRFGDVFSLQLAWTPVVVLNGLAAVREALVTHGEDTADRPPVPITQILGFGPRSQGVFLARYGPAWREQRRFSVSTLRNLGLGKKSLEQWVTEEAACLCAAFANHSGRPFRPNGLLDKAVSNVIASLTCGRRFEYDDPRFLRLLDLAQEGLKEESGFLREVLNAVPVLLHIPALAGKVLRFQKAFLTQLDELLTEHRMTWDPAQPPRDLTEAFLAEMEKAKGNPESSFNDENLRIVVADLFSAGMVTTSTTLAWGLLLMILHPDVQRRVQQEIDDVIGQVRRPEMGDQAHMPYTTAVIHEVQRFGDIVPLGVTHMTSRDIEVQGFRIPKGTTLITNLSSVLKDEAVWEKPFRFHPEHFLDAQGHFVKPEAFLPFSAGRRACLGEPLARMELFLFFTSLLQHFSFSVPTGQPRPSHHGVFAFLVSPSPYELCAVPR
Cytochrome P450 3A4 (Homo sapiens), sequence (P08684 whole entry, looked up): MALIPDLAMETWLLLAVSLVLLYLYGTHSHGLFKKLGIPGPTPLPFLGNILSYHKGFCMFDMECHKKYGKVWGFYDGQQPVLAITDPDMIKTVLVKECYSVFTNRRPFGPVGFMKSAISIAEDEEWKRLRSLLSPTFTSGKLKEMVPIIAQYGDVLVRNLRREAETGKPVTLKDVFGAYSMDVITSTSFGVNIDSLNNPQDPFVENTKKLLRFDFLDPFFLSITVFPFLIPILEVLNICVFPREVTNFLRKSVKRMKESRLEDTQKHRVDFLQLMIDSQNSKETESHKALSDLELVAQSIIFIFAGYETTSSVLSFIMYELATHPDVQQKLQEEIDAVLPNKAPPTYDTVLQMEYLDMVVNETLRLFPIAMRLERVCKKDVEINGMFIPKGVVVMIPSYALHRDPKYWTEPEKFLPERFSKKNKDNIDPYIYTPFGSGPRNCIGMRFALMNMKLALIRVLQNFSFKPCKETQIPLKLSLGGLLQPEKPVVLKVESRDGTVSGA
Cytochrome P450 2C19 (Homo sapiens), sequence (P33261 whole entry, looked up): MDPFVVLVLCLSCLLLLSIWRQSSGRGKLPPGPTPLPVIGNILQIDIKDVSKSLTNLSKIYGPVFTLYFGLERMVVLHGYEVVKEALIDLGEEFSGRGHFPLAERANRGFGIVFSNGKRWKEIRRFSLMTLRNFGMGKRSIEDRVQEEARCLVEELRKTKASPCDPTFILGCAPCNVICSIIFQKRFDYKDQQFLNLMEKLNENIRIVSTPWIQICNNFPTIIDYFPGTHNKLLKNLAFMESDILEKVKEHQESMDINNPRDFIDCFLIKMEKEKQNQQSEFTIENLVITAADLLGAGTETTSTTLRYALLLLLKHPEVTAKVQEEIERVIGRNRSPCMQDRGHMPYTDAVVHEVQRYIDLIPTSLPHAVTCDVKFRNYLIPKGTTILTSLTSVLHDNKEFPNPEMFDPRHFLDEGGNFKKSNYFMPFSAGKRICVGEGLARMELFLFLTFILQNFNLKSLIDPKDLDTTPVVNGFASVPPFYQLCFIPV

COC(=O)[C@H](COC(C)(C)C)NC(=O)O[C@H]1C(=O)c2ccc(OC)cc2O[C@@H]1c1ccc2c(c1)OCO2
inactive: Potency [1] | Potency [2] | Potency [3] | Potency [4] | Potency [5]

CCOC(=O)CCN1C(=O)[C@@H]2[C@H]3[C@H](O)[C@H](O)CC(=NNC(=O)OCc4ccccc4)[C@@H]3CC[C@H]2C1=O
inactive: Potency [1] | Potency [2] | Potency [4] | Potency [5]

CCN1C(=O)N[C@@H](CCc2ccccc2)[C@@H](C(=O)OC)[C@H]1C
inactive: activity, negative = inhibition [1] 2.52% [at 1.12 µM] | Potency [2] | Potency [3] | Potency [4] | Potency [5]

CC(CCN1CCc2nc(-c3ccccc3)c(-c3ccccc3)cc2C1)=NOC[C@@H](O)COCc1ccco1
inactive: Potency [1] | Potency [2] | Potency [3] | Potency [4] | Potency [5]

CC(C)=CCCC(C)=CCON=C1C[C@@H](O)[C@@H](O)[C@@H]2[C@H]3C(=O)N(c4ccc(F)cc4F)C(=O)[C@@H]3CC[C@H]12
inactive: Potency [1] | Potency [2] | Potency [4] | Potency [5]

C=CCOC(=O)N[C@H](c1ccc2ccccc2c1)[C@H](C)C=CCC(=O)OC
inactive: Potency [1] | Potency [2] | Potency [3] | Potency [4] | Potency [5]

COC(=O)[C@H]1C[C@@]2(CC=C(C)C)C(=O)[C@@](CC=C(C)C)(C(=O)C(C(=O)c3ccccc3)=C2OC)C1(C)C
inactive: Potency [1] | Potency [2] | Potency [4] | Potency [5]

C=C(CCN1C=C(C(C)=O)C(c2ccccc2)NC1=O)c1ccc(OC)cc1 (configuration not stated)
inactive: Potency [1] | Potency [2] | Potency [3] | Potency [4] | Potency [5]

COc1ccc2c(c1)C(=O)[C@@H](OC(=O)NCCc1ccc(OC)c(OC)c1)[C@H](c1ccc(OC)c(Br)c1)O2
inactive: Potency [1] | Potency [2] | Potency [4] | Potency [5]

COc1ccc(-c2ccc3c(n2)CCCN3CC(O)CN2CCCc3nc(C)c(C)cc32)cc1 (configuration not stated)
inactive: Potency [1] | Potency [2] | Potency [3] | Potency [4] | Potency [5]

O=C(NCCOc1ccccc1)O[C@@H]1C(=O)c2cc(Br)ccc2O[C@H]1c1ccc2c(c1)OCO2
inactive: Potency [1] | Potency [2] | Potency [4] | Potency [5]

C[C@@H]1C=CCCO[C@]12C(=O)N(Cc1ccc(F)cc1)c1cccc(Br)c12
inactive: Potency [1] | Potency [2] | Potency [3] | Potency [4] | Potency [5]

COc1ccc(C(=O)CC(=O)c2c(O)cc(OC)cc2OC)cc1
inactive: activity change, positive = activation [6] -41.2% [at 11.4 µM] | Potency [1] | Potency [2] | Potency [3] | Potency [4] | Potency [5]
active: Potency [7] 1260 nM | Potency [8] 398 nM

COC(=O)C1=C(C)N(Cc2ccccc2)C(=NCCc2ccccn2)NC1c1cccc(C(F)(F)F)c1 (configuration not stated)
active: Potency [1] 948 nM | Potency [2] 601 nM | Potency [4] 849 nM
inactive: Potency [3] | Potency [5]

COc1ccc(C(=O)[C@]2(C)C=C(c3ccc(OC)cc3)[C@H](C)C2)cc1
inactive: Potency [1] | Potency [2] | Potency [3] | Potency [4] | Potency [5]

CC1(OC(=O)c2cnc3ccccc3n2)C(=O)C=C2C=C(c3ccc(C#N)cc3)OC=C2C1=O (configuration not stated)
inactive: Potency [1] | Potency [2] | Potency [3] | Potency [4] | Potency [5]

C=C(Br)CO[C@@H]1C=C[C@@H](c2ccccc2)O[C@@H]1COC
inactive: Potency [1] | Potency [2] | Potency [3] | Potency [4] | Potency [5]

CCC(=O)C[C@@H](NC(=O)OC)c1ccc(F)cc1
inactive: Potency [1] | Potency [2] | Potency [3] | Potency [4] | Potency [5]

N#Cc1ccc2c(c1)C[C@]1(c3ccsc3)Oc3c(c(=O)oc4ccccc34)[C@H]2O1
inactive: Potency [1] | Potency [2] | Potency [3] | Potency [4] | Potency [5]

CC1=C[C@@H](C)OC2(C1)C(=O)N(CC1CC1)c1cccc(Br)c12 (some centres not stated)
inactive: Potency [1] | Potency [2] | Potency [3] | Potency [4] | Potency [5]

COC(=O)[C@H]1[C@@H](c2ccccc2)NC(=O)N(CCc2cc(OC)c(OC)c(OC)c2)[C@@H]1C
inactive: Potency [1] | Potency [2] | Potency [4] | Potency [5]

C#CCCCON=C1C[C@@H](O)[C@H](O)[C@H]2[C@@H]3C(=O)N(Cc4ccccc4)C(=O)[C@@H]3CC[C@H]12
inactive: Potency [1] | Potency [2] | Potency [4] | Potency [5]

COC1=C[C@@H](C(=O)N[C@H]2CCCC[C@H]2NC(C)=O)[C@@H](C)[C@H](c2ccccc2)CC1=O
inactive: Potency [1] | Potency [2] | Potency [4] | Potency [5]

CCOC(=O)NN=C1C[C@@H](O)[C@@H](O)[C@@H]2[C@H]3C(=O)N(c4cccc(Oc5ccccc5)c4)C(=O)[C@@H]3CC[C@@H]12
inactive: Potency [1] | Potency [2] | Potency [3] | Potency [4] | Potency [5]

COC(=O)C1=NOC2(C=C(Br)C(OC)=C(Br)C2=O)C1 (configuration not stated)
inactive: activity change, negative = inhibition [9] -15.6% [at 11.4 µM] | activity change, negative = inhibition [7] -8.27% [at 11.4 µM] | activity, negative = inhibition [8] -27.3% [at 11.4 µM] | Potency [1] | Potency [2] | Potency [3] | Potency [4] | Potency [5]

COC(=O)C(Cc1cc(Br)c(OC)c(Br)c1O)=NO
inactive: Potency [1] | Potency [2] | Potency [3] | Potency [4] | Potency [5]

CCN1C(=O)[C@@H]2[C@H]3[C@H](O)[C@H](O)CC(=NOC[C@H]4O[C@H](c5ccccc5)C=C[C@H]4Oc4ccc(OC)cc4)[C@@H]3CC[C@H]2C1=O
inactive: Potency [1] | Potency [2] | Potency [4] | Potency [5]
